DT40 TDP1 CPT: qHTS for Inhibitors of human tyrosyl-DNA phosphodiesterase 1 (TDP1): qHTS in cells in presence of CPT; chicken DT40 Tdp1-/-;hTDP1 cells + 20 nM CPT, ATP luminescence, 48 h; Potency, µM (highest dose often 46.2 µM), usual class: inhibitors; 420,000 tested, 12% active; AID 686979, 2013; further: nearly all actives have a fitted effect of over 55% in size
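Chicken DT40 Tdp1-/- cells complemented with human TDP1, 400 cells/well, exposed to compounds plus 20 nM camptothecin for at least 48 h at 37 C; viability read as ATP content by CellTiter-Glo luminescence.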
Giardia killer: Small Molecules that selectively kill Giardia lamblia: qHTS | activity change, % at 7.66 µM, hits read low | 340,000 tested, 0.15% active | Giardia lamblia trophozoite viability; in the data active means activity change below about -80%; inconclusive means between about -30% and that limit;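 further: parasites exposed to compound for two days anaerobically before the ATP read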
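Killing of trophozoites was scored by loss of ATP luminescence after a 48 hrs anaerobic exposure to compounds at 37 deg C, using 100 cells per well.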
TDP1 block: qHTS Assay for Inhibitors of Tyrosyl-DNA Phosphodiesterase (TDP1); 350,000 tested, 0.28% active; Tyrosyl-DNA phosphodiesterase 1 (Homo sapiens), Q9NUW8; Potency, µM (top dose mostly 130 µM), usual class: inhibitors; recombinant TDP1, AlphaScreen DNA substrate cleavage; AID 485290, 2010; further: nearly all actives have a fitted effect of over 40% in size
Target sequence (Q9NUW8 whole entry, looked up): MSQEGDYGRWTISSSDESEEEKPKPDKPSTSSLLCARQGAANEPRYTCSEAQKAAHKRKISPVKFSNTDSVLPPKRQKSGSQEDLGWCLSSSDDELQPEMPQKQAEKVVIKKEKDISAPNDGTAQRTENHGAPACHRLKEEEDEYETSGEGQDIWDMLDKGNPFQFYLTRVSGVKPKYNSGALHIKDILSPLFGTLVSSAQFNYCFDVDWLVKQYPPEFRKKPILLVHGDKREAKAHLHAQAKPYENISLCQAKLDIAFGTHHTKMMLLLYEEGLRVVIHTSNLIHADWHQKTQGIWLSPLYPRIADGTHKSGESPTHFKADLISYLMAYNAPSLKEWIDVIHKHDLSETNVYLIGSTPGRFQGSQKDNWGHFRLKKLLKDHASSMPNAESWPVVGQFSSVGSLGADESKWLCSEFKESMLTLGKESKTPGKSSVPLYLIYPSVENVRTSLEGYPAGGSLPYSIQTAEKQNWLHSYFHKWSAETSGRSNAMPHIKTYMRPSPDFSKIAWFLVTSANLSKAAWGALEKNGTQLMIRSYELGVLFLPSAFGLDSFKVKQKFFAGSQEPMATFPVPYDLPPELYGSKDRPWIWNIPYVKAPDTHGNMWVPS
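Enzyme-compound mixtures sat 15 min at room temperature, followed by a 5 min reaction with 15 nM final substrate and 10 min with AlphaScreen beads. Recombinant human Tdp1 was used at 1 nM final.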
IL-1B inflam inh: qHTS for Inhibitors of Inflammasome Signaling: IL-1-beta AlphaLISA Primary Screen. 360,000 tested, 4.7% active. AID 743279, 2014. THP-1 LPS/ATP IL-1B secretion, AlphaLISA, 16 h; hits give low values. activity change, % at 57.5 µM; in the data active means activity change below about -50%; inconclusive means mostly about -30% to -49%
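THP-1 cells pretreated 1 hr with compounds (up to 57.5 uM final), then stimulated with LPS (250 ng/mL final) plus ATP (1.25 mM final); secreted IL-1B measured by AlphaLISA after 16 hr, decreased signal indicating inhibition.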
ELG1 repair inh: qHTS screen for small molecules that inhibit ELG1-dependent DNA repair in human embryonic kidney (HEK293T) cells expressing luciferase-tagged ELG1. HEK293T ELG1-luciferase reporter, luminescence, 16 h; DNA damage induced by 5-fluorouridine. Potency, µM (highest dose often 46.1 µM), most hits filed as inhibitors. 330,000 tested, 2.3% active; further: nearly all actives have a fitted effect of over 55% in size
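5-Fluorouridine DNA damage + compound/DMSO, 2,000 cells/well, 16 h, 37 °C/5% CO2. ONE-Glo, 30 min RT, luminescence. Readout = decrease in reporter signal.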
DT40 TDP1 no CPT: qHTS for Inhibitors of human tyrosyl-DNA phosphodiesterase 1 (TDP1): qHTS in cells in absence of CPT; AID 686978, 2013; 420,000 tested, 15% active; DT40 Tdp1-/- hTDP1 cells, no CPT, ATP luminescence, 48 h; Potency, µM (highest dose often 46.2 µM), most hits filed as inhibitors; further: nearly all actives have a fitted effect of over 55% in size
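Compound effects on proliferation are scored in DT40 Tdp1-/-;hTDP1 cells in the absence of CPT. ATP levels (CellTiter-Glo luminescence) are recorded after a ≥48 hr, 37 °C incubation.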
Hits are given with their value; [ ] = remark or other dose. The list is not random: actives were taken first. Their share in the collection is about 19%. Unless noted, the call rests on the fitted dose curve; in most records, active means well fitted curve in the direction sought with a large enough effect; inconclusive means small, poorly fitted or top-dose-only effect, or another doubt; inactive means no such curve, though single readings can be large; an effect the other way counts as inactive or inconclusive.

Results for O=C(CSc1nnc(-c2ccc(O)cc2)n1Cc1ccco1)c1cccs1 ?
DT40 TDP1 CPT: inconclusive; Giardia killer: inactive; TDP1 block: inactive; IL-1B inflam inh: inactive; ELG1 repair inh: inactive; DT40 TDP1 no CPT: inconclusive

Results for CC1CCCC(C)N1C(=O)c1cc(-c2ccc3c(c2)OCO3)on1 (stereo not drawn) ?
DT40 TDP1 CPT: inconclusive; Giardia killer: inactive; TDP1 block: inactive; IL-1B inflam inh: inactive; ELG1 repair inh: inconclusive; DT40 TDP1 no CPT: 26µM

What do the screens show for `CCN(c1ccccc1)S(=O)(=O)c1c(C)noc1C`?
DT40 TDP1 CPT: inactive; Giardia killer: inactive; TDP1 block: inactive; IL-1B inflam inh: inactive; ELG1 repair inh: inactive; DT40 TDP1 no CPT: inactive

How did O=C(COC(=O)C1CC2C=CC1C2)NCc1ccccc1Cl (stereo not drawn) do in these assays?
DT40 TDP1 CPT: inactive; Giardia killer: inconclusive; TDP1 block: inactive; IL-1B inflam inh: inactive; ELG1 repair inh: inactive; DT40 TDP1 no CPT: inactive

Results for CC1(C(=O)Nc2ccc3c(c2)OCCO3)CCN1C(=O)C/C=C/c1ccccc1 (stereo not drawn) ?
DT40 TDP1 CPT: 29µM; IL-1B inflam inh: inactive; DT40 TDP1 no CPT: inconclusive

How did Cc1ccc(C(OCC(O)CN2CCCCC2)c2ccccc2)cc1 (stereo not drawn) do in these assays?
DT40 TDP1 CPT: inactive; Giardia killer: inactive; TDP1 block: inactive; IL-1B inflam inh: inconclusive; ELG1 repair inh: inactive; DT40 TDP1 no CPT: 23µM

Results for O=C(Nc1ccncc1)c1ccccc1F ?
DT40 TDP1 CPT: inconclusive; Giardia killer: inconclusive; TDP1 block: inactive; IL-1B inflam inh: inconclusive; ELG1 repair inh: 10µM; DT40 TDP1 no CPT: inactive

Results for Cc1ccc(SCCNC(=O)c2ccc(C)c(S(=O)(=O)Nc3cccc(C)c3)c2)cc1 ?
DT40 TDP1 CPT: inconclusive; Giardia killer: inactive; TDP1 block: inactive; IL-1B inflam inh: -57; ELG1 repair inh: inconclusive; DT40 TDP1 no CPT: inactive

How did COc1ccc2[nH]c3c(c2c1)CCN1C(=O)C(CC(=O)NCc2ccc(OC)c(OC)c2)C[C@H](C(=O)N(C(C)C)C(C)C)[C@@]31C (stereo partly drawn) do in these assays?
DT40 TDP1 CPT: inconclusive; Giardia killer: inactive; TDP1 block: inactive; IL-1B inflam inh: inactive; ELG1 repair inh: inactive; DT40 TDP1 no CPT: inconclusive

Results for Cc1nnc(N/N=C\c2ccc(-c3ccccc3[N+](=O)[O-])o2)n1N ?
DT40 TDP1 CPT: inconclusive; Giardia killer: inactive; TDP1 block: inactive; IL-1B inflam inh: inactive; ELG1 repair inh: inconclusive; DT40 TDP1 no CPT: inconclusive

How did CCC(Oc1ccccc1F)C(=O)N1CCC(c2nc3ccccc3s2)CC1 (stereo not drawn) do in these assays?
DT40 TDP1 CPT: inconclusive; TDP1 block: inactive; DT40 TDP1 no CPT: 16µM

Results for COc1ccccc1C1SCCN1S(=O)(=O)c1cccc(C(F)(F)F)c1 (stereo not drawn) ?
DT40 TDP1 CPT: inactive; Giardia killer: inactive; TDP1 block: inactive; IL-1B inflam inh: inconclusive; ELG1 repair inh: inactive; DT40 TDP1 no CPT: 16µM

How did CSc1ccccc1OCc1cc(C(=O)N(C)Cc2ccc3nsnc3c2)no1 do in these assays?
DT40 TDP1 CPT: inconclusive; Giardia killer: inactive; TDP1 block: inactive; IL-1B inflam inh: inactive; ELG1 repair inh: inconclusive; DT40 TDP1 no CPT: inactive

How did O=C(Cn1c(=O)cnc2ccccc21)N1CCN(S(=O)(=O)c2ccccc2Br)CC1 do in these assays?
DT40 TDP1 CPT: inactive; Giardia killer: inactive; IL-1B inflam inh: inactive; ELG1 repair inh: inactive; DT40 TDP1 no CPT: inactive

Results for Cc1ccc(Nc2cc(C)c3c(O)cccc3n2)cc1C ?
DT40 TDP1 CPT: 21µM; Giardia killer: inactive; TDP1 block: inactive; IL-1B inflam inh: inactive; ELG1 repair inh: inconclusive; DT40 TDP1 no CPT: 15µM

What do the screens show for `CC(Sc1nc(N)cc(=O)[nH]1)C(=O)Nc1ccc(N2CCOCC2)cc1` (stereo not drawn)?
DT40 TDP1 CPT: inactive; IL-1B inflam inh: inactive; DT40 TDP1 no CPT: inactive

How did CCC(Sc1nc2cc(OC)c(OC)cc2c(=O)n1Cc1ccco1)C(=O)NCCOC (stereo not drawn) do in these assays?
DT40 TDP1 CPT: inactive; Giardia killer: inactive; TDP1 block: inactive; IL-1B inflam inh: inactive; ELG1 repair inh: inconclusive; DT40 TDP1 no CPT: inactive

Results for c1ccc(N2CCN(Cc3ccnc4ccccc34)CC2)cc1 ?
DT40 TDP1 CPT: 26µM; Giardia killer: inactive; TDP1 block: inactive; IL-1B inflam inh: inactive; ELG1 repair inh: inconclusive; DT40 TDP1 no CPT: 21µM

How did Cc1ccc(/C=N/Nc2nc3ccccc3s2)o1 do in these assays?
DT40 TDP1 CPT: inconclusive; Giardia killer: inactive; TDP1 block: inactive; IL-1B inflam inh: inconclusive; ELG1 repair inh: inconclusive; DT40 TDP1 no CPT: inconclusive

How did O=C(NCCOc1ccccc1F)c1cccc(S(=O)(=O)N2CCN(c3ccccc3)CC2)c1 do in these assays?
DT40 TDP1 CPT: inconclusive; Giardia killer: inactive; TDP1 block: inactive; IL-1B inflam inh: inactive; ELG1 repair inh: inconclusive; DT40 TDP1 no CPT: 25.9µM

What do the screens show for `O=c1[nH]c2cc3c(cc2cc1C(c1nnnn1Cc1ccccc1)N1CCCCCC1)OCCO3` (stereo not drawn)?
DT40 TDP1 CPT: 16µM; Giardia killer: inactive; TDP1 block: inactive; IL-1B inflam inh: inactive; ELG1 repair inh: inconclusive; DT40 TDP1 no CPT: inconclusive

How did CSc1nc(-c2ccccc2)c2cc(Cl)ccc2n1 do in these assays?
DT40 TDP1 CPT: inactive; Giardia killer: inactive; TDP1 block: inactive; IL-1B inflam inh: inactive; ELG1 repair inh: inactive; DT40 TDP1 no CPT: inconclusive

What do the screens show for `COCCNc1nnc(SC(C)C(=O)Nc2ccc(-c3nc4ccc(C)cc4s3)cc2)s1` (stereo not drawn)?
DT40 TDP1 CPT: inactive; Giardia killer: inactive; TDP1 block: inactive; IL-1B inflam inh: inactive; ELG1 repair inh: inconclusive; DT40 TDP1 no CPT: inconclusive

Results for Cc1ccc(-c2c(C(=O)N3CCN(c4cccc(C)c4C)CC3)oc(=O)c3ccccc23)cc1 ?
DT40 TDP1 CPT: inconclusive; TDP1 block: inactive; DT40 TDP1 no CPT: 21µM

How did Cc1cccc(NC(=O)c2nc[nH]c2C(=O)NCCCCNC(=O)c2[nH]cnc2C(=O)Nc2cccc(C)c2)c1 do in these assays?
DT40 TDP1 CPT: 14.6µM; Giardia killer: inactive; TDP1 block: inactive; IL-1B inflam inh: inactive; ELG1 repair inh: 5.17µM; DT40 TDP1 no CPT: 20.6µM

How did O=[N+]([O-])c1cccc(-n2cc3ccc([N+](=O)[O-])cc3n2)c1 do in these assays?
DT40 TDP1 CPT: inactive; Giardia killer: inactive; TDP1 block: inactive; IL-1B inflam inh: inactive; ELG1 repair inh: inconclusive; DT40 TDP1 no CPT: inactive

What do the screens show for `O=C(c1cccc([N+](=O)[O-])c1)N1CCN(C/C=C/c2ccccc2)CC1`?
DT40 TDP1 CPT: inactive; Giardia killer: inactive; TDP1 block: inactive; ELG1 repair inh: inactive; DT40 TDP1 no CPT: inconclusive
